# From PubChem
# An excerpt weighted towards active compounds, which were near 11% of everything screened.
# ALDH1A1 inh – qHTS Assay for Inhibitors of Aldehyde Dehydrogenase 1 (ALDH1A1); Aldehyde dehydrogenase 1A1 (Homo sapiens), P00352; Purified ALDH1A1, NADH fluorescence, propionaldehyde substrate; Potency, µM (titrated, usually from 75.3 µM), for inactives: top-dose activity, negative = inhibition, actives largely listed as inhibitors; 220,000 tested, 7.3% active; AID 1030, 2008;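 further: potency means the concentration at half of the fitted maximal effect; plate controls were no enzyme wells and a reference inhibitor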
# Target sequence (P00352 whole entry, looked up): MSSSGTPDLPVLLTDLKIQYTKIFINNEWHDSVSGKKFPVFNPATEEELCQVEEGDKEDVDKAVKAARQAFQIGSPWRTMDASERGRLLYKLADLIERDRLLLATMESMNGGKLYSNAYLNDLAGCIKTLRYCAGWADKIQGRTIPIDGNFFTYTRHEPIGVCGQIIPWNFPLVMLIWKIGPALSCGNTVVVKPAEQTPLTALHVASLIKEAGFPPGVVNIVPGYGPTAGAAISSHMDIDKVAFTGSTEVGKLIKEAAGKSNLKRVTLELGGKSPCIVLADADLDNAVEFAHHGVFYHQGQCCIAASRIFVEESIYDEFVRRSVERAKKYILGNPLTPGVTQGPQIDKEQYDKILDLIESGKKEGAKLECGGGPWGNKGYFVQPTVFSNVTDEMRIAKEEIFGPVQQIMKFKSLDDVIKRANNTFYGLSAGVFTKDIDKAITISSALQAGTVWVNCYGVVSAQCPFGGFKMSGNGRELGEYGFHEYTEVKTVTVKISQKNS
# HPGD inh – qHTS Assay for Inhibitors of HPGD (15-Hydroxyprostaglandin Dehydrogenase); 150,000 tested, 4.3% active; purified HPGD, NADH fluorescence kinetic, PGE2 substrate; AID 894, 2007; Potency, µM, for inactives: at the highest dose activity change, negative = inhibition, usual class: inhibitors; 15-hydroxyprostaglandin dehydrogenase [NAD(+)] (Homo sapiens), P15428; further: potency means the concentration at half of the fitted maximal effect
#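 20 nM HPGD preincubated 15 min at room temperature with compound in 50 mM Tris-HCl pH 8, 0.01% Tween 20. Started with 1 mM NAD+ and 30 uM prostaglandin E2; NADH fluorescence (360/450 nm) read 5 times over 30-s intervals, last minus first.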
# PNC assembly inh – High Content Assay for Compounds that inhibit the Assembly of the Perinucleolar Compartment; PC3M PTB-GFP, PNC prevalence imaging, 16 h; active compounds read low; activity change (PNC), negative = inhibition, % at 10 µM; 140,000 tested, 3.1% active; AID 2417, 2010;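 active means readout at or below -70, meaning at least 70% loss of cells showing the perinucleolar compartment, a nuclear body marking cancer cells; inconclusive means readout between -30 and a set limit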;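 further: plate controls were DMSO wells for no effect and camptothecin positive control wells for full effect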
#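 Read-out is percentage of cells bearing a perinucleolar compartment, from automated 20x imaging of fixed, Hoechst-stained PC3M PTB-GFP cells. Cells were seeded 4 h, then exposed 16 h to compound (23 nl of library stock) in duplicate plates.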
# Numbers without * were called inactive; ? = inconclusive; · = no result shown. Unless noted, the call rests on the fitted dose curve; in most records, active means well fitted inhibition curve with a large enough effect (not every such curve was filed as active); inconclusive means small, poorly fitted or top-dose-only effect, or another doubt; inactive means no such curve, though single readings can be large or run the other way. Unless noted, on the % scale 0 is the no-effect control and ±100 the full control effect.
SMILES,ALDH1A1 inh,HPGD inh,PNC assembly inh
O=C(CCOc1ccccc1)OCC(=O)c1cc2ccccc2o1,-7%,32µM*,-10
CCOC(=O)C1CCCN(C(=O)/C=C/c2ccc(Cl)cc2)C1 (configuration not stated),-6%,·,·
COc1ccc(C(=O)NCc2n[nH]c(=S)n2-c2ccccc2)cc1OC,?,-23%,29
O=C(COC(=O)/C=C/c1ccco1)NCc1ccco1,-11%,·,·
Cc1ccc2c(c1)c1c3n2CC(=C2C(=O)OC(C)(C)OC2=O)NC3CCC1 (configuration not stated),10µM*,-17%,8
COc1cc(C2C3=C(CC(C)(C)CC3=O)OC(N)=C2[N+](=O)[O-])ccc1O (configuration not stated),?,·,-3
O=C1OC(c2ccccc2)=NC12CC2c1ccc(Cl)cc1 (configuration not stated),28µM*,28µM*,-11
O=c1oc2cc(N=Cc3ccc4c(c3)OCO4)ccc2c2ccccc12,?,-14%,·
COc1ccc(-n2c3c(c(=O)[nH]c2=O)C(NC(C)=O)(C(F)(F)F)C(=O)N3)cc1 (configuration not stated),11%,·,·
Cc1ccc(S(=O)(=O)NC2=C(N3CCN(c4ccccc4F)CC3)C(=O)c3ccccc3C2=O)cc1,?,-11%,5
O=C(NCc1ccco1)C1(c2ccc(Br)cc2)CCCC1,0.18µM*,-16%,9
Cc1ccc(Cn2nnc3c(=O)n(Cc4cc(C)ccc4C)cnc32)cc1,6%,4µM*,15
COCCCNC(=O)CCCCCNS(=O)(=O)c1ccc(Br)cc1,-4%,·,·
COc1ccc(Cl)cc1NS(=O)(=O)c1cc(Cl)ccc1OC,3%,-3%,1
CC(C)C(=O)NC(=S)Nc1sc2c(c1C(N)=O)CCCC2,7.1µM*,14µM*,-109*
Cc1c(CNC(=O)c2c([N+](=O)[O-])cnn2C)cnn1C,7%,·,·
S=C1NC2=C(CCCC2=C2SCCS2)C(c2ccccc2)N1 (configuration not stated),0.35µM*,·,·
CC1(C)CC(=O)C(C=Nc2ccc(O)c(N=CC3=C(O)CC(C)(C)CC3=O)c2)=C(O)C1,1.1µM*,·,·
CCCN1Cc2cccc(C(=O)Nc3ccc(-c4nc5ccccc5[nH]4)cc3)c2C1=O,-4%,-18%,-29
CCOc1ccc(OCc2cccc(C(=O)N3CCCC3)c2)cc1,-5%,-11%,-20
CC1=NN(c2ccccc2)C(=O)/C1=C\c1cn(CCC#N)nc1-c1ccc(Cl)cc1,-5%,-17%,13
O=C(OCC(=O)N1CCc2ccccc2C1)c1cccs1,-9%,·,·
Cc1cc(Cc2cc(C)c(N)cc2C)c(C)cc1N,22µM*,·,·
C=C1CCC(=O)C(C)CCC2C1CC2(C)C (configuration not stated),-6%,-11%,·
Cc1ccc(S(=O)(=O)Nc2ccccc2CNc2cccc(C)n2)cc1,-1%,-13%,?
SMILES,ALDH1A1 inh,HPGD inh,PNC assembly inh
COc1ccccc1CN(CC(=O)NCc1ccco1)C(=O)CNS(=O)(=O)c1ccccc1,?,-2%,?
Nc1ccc2oc(-c3ccccc3Cl)cc(=O)c2c1O,1%,?,-26
COC(=O)c1cc(=O)n(Cc2ccc3c(c2)OCO3)c(=Nc2ccc(F)cc2)s1,?,-5%,6
O=C1c2ccccc2C(=O)N1CCCCN(C(=O)c1cc([N+](=O)[O-])cc([N+](=O)[O-])c1)c1ccc(Cl)cc1,1.4µM*,-7%,-27
COc1ccc(CC(=O)OCC(=O)Nc2ccc(N3CCOCC3)cc2)cc1,25µM*,·,·
CC(=O)C1=C(C)NC(SCSc2ccccc2)=C(C#N)C1c1cccnc1 (configuration not stated),?,-14%,-86*
NC(=O)SCC(=O)Nc1ccc2ncccc2c1,?,-11%,·
Cc1ccc(S(=O)(=O)NC(CC(=O)N2CCc3ccccc32)c2ccco2)cc1 (configuration not stated),14µM*,-3%,16
COc1ccc(C(=O)N2CCc3cc(OC)c(OC)cc3C2)cc1OC,-4%,-11%,32
O=C(CCC(=O)c1ccc(Cl)cc1)OCC(=O)c1ccccc1,1%,?,57
COc1ccc(C(=O)N2CCC3(CCN(Cc4ccc(C#N)cc4)CC3)CC2)cc1,-7%,-2%,·
CN(C)/C=C1/C=C(c2ccccc2)OC1=O,?,-11%,37
